# Measurements as given in PubChem BioAssay (Tox21).
# Records with an inconclusive call do not appear. Entries that show only a call come without a potency. Unmarked numbers belong to inactive results. The source made the active and inactive calls. The call rests on the fitted dose curve; in most records, active means well fitted curve in the direction sought with a large enough effect in the repeat runs; inconclusive means weak or mixed curves; inactive means no such curve, though single readings can be large; an effect the other way counts as inactive or inconclusive.
# How the values were obtained:
# [1] = target: Cytochrome P450 2C19 (Homo sapiens) (UniProt P33261); assay: Cytochrome P450 Family 2 Subfamily C Member 19 (CYP2C19) small molecule antagonists: luciferase reporter qHTS assay (AID 1671197); further: nearly all actives have a fitted effect of over 65% in size; on activity change, negative = inhibition: series mostly up to about 120 µM
# Cytochrome P450 2C19 (Homo sapiens), sequence (P33261 whole entry, looked up): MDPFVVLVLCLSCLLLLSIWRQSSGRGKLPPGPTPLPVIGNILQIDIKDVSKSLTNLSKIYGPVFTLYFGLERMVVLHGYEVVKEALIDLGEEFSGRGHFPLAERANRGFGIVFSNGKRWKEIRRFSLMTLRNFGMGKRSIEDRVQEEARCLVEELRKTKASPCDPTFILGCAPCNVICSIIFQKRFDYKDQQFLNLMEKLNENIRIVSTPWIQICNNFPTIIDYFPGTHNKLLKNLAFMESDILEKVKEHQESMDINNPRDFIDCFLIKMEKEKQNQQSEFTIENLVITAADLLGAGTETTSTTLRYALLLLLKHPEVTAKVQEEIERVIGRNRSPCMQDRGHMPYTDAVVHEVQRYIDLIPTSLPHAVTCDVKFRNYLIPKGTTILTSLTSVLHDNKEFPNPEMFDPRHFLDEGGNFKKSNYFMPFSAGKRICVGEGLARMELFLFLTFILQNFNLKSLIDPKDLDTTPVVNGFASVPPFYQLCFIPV
# Outline: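 P450-Glo CYP2C19 system: enzyme-substrate mix with compound 10 min at room temperature, then NADPH regeneration solution, 1 h at 37C. Proluciferin-to-luciferin conversion detected by luminescence after 20 min with detection reagent; ketoconazole as positive control.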
# [2] = target: Cytochrome P450 2C9 (Homo sapiens) (UniProt P11712); assay: Cytochrome P450 Family 2 Subfamily C Member 9 (CYP2C9) small molecule antagonists: luciferase reporter qHTS assay (AID 1671198); further: nearly all actives have a fitted effect of over 50% in size; on activity change, negative = inhibition: series mostly up to about 120 µM
# Cytochrome P450 2C9 (Homo sapiens), sequence (P11712 whole entry, looked up): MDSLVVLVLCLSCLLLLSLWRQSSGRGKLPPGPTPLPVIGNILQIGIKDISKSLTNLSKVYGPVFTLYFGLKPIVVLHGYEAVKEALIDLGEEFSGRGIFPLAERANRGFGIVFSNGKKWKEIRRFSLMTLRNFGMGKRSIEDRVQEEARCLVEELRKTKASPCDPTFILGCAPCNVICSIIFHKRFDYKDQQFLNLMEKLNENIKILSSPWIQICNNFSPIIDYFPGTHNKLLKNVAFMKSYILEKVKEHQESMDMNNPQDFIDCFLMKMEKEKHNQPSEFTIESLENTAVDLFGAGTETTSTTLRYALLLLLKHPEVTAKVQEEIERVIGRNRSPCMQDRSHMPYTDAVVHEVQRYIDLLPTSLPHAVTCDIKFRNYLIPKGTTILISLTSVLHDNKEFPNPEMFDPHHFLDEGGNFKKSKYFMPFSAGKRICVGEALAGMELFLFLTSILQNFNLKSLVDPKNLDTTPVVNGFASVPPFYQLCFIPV
# Outline: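 P450-Glo proluciferin substrate with CYP2C9 enzyme; 10 min RT preincubation, then NADPH regeneration 1 h at 37C; luciferin detection reagent 20 min RT, luminescence in relative luminescence units.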
# [3] = target: Cytochrome P450 1A2 (Homo sapiens) (UniProt P05177); assay: Cytochrome P450 Family 1 Subfamily A Member 2 (CYP1A2) small molecule antagonists: luciferase reporter qHTS assay (AID 1671199); further: nearly all actives have a fitted effect of over 50% in size; on activity change, negative = inhibition: series mostly up to about 120 µM
# Cytochrome P450 1A2 (Homo sapiens), sequence (P05177 whole entry, looked up): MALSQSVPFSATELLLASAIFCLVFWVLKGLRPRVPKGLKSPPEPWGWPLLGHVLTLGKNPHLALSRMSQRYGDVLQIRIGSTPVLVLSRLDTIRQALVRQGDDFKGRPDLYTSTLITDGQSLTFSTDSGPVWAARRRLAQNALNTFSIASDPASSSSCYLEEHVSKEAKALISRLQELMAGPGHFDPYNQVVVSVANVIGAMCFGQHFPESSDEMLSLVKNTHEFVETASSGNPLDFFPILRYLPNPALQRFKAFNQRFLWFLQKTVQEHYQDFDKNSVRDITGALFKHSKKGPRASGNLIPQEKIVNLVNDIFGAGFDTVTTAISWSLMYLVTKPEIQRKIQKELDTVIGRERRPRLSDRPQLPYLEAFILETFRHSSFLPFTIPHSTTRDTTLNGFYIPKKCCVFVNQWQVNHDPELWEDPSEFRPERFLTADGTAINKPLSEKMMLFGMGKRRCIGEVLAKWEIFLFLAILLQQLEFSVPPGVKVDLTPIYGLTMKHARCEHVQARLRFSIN
# Outline: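 Human CYP1A2 activity measured with a P450-Glo proluciferin substrate; compounds in DMSO preincubated 10 min at room temperature with enzyme-substrate mix, then NADPH regeneration system added for 1 h. Luciferin detection reagent, 20 min, luminescence read.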
# [4] = target: Voltage-gated inwardly rectifying potassium channel KCNH2 (Homo sapiens) (UniProt Q12809); assay: Human Ether-a-go-go-Related Gene (hERG) channel small molecule antagonists: fluorescence cell-based qHTS assay (AID 1671200); further: nearly all actives have a fitted effect of over 50% in size;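 on activity change, negative = inhibition: hERG-expressing U2OS cells given a thallium stimulus after FluxOR II dye loading; series mostly up to about 77 µM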
# Voltage-gated inwardly rectifying potassium channel KCNH2 (Homo sapiens), sequence (Q12809 whole entry, looked up): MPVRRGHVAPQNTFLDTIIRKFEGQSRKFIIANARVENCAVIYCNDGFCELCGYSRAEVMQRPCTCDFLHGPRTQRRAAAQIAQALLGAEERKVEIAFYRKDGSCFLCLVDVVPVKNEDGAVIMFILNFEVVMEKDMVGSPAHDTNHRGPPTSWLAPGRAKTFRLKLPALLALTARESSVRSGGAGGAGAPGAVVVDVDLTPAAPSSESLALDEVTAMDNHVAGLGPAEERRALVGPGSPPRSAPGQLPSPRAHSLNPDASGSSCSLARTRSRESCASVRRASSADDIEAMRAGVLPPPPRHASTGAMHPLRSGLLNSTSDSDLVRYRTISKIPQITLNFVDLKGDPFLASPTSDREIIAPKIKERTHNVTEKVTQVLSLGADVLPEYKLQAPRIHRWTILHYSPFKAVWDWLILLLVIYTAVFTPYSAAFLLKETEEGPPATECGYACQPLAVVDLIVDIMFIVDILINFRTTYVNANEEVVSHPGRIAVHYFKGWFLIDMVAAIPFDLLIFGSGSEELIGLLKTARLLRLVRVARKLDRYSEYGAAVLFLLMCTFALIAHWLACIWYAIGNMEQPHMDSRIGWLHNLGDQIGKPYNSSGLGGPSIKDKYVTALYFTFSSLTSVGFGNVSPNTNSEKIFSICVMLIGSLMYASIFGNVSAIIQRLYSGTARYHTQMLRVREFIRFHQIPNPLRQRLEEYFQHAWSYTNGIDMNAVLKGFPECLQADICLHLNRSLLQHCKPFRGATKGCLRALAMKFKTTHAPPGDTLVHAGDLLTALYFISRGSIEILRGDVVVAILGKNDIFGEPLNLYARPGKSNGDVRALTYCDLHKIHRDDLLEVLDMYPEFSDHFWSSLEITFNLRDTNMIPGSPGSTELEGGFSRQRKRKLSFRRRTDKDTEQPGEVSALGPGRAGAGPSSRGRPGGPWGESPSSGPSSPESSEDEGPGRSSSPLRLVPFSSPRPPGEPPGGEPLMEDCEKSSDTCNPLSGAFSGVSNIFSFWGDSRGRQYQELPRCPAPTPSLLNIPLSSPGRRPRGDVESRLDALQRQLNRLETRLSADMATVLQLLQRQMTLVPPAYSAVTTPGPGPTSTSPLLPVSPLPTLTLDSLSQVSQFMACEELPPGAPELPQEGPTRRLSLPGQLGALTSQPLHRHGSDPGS
# Outline: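 Quantitative HTS in hERG-U2OS cells: thallium entry through the channel reports activity, read as continuous 480/540 nm fluorescence over 2 min after stimulus addition.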
# [5] = target: Cytochrome P450 3A4 (Homo sapiens) (UniProt P08684); assay: Cytochrome P450 Family 3 Subfamily A Member 4 (CYP3A4) small molecule antagonists: luciferase reporter qHTS assay (AID 1671201); further: nearly all actives have a fitted effect of over 50% in size; on activity change, negative = inhibition: series mostly up to about 120 µM
# Cytochrome P450 3A4 (Homo sapiens), sequence (P08684 whole entry, looked up): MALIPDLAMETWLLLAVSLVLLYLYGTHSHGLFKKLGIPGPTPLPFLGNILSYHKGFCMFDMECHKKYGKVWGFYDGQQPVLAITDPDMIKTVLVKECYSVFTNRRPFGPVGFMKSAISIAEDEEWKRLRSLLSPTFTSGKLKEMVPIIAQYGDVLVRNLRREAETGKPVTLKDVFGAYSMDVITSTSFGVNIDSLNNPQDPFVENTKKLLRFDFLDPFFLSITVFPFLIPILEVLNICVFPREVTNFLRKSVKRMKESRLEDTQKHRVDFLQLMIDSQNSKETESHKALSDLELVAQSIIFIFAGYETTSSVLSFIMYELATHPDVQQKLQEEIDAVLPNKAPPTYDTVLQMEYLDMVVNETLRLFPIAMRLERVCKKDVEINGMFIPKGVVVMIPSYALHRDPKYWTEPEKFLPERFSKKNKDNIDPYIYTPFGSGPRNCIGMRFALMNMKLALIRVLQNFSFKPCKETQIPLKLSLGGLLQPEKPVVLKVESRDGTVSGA
# Outline: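 Inhibition of CYP3A4 is measured as loss of light: the enzyme converts a proluciferin substrate to luciferin, detected luminescently. Reaction ran 1 h at room temperature with NADPH regeneration after a 10 min compound preincubation.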
# Potency means the concentration at half of the fitted maximal effect.
structure (smiles),measurement,setting,value
OCc1c2ccccc2cc2ccccc12,Potency,[1],35.7 µM (active)
same,Potency,[2],22.5 µM (active)
same,Potency,[3],0.897 µM (active)
same,Potency,[4],inactive
same,Potency,[5],25.3 µM (active)
C[C@@H]1CN(c2c(F)c(N)c3c(=O)c(C(=O)O)cn(C4CC4)c3c2F)C[C@H](C)N1,"activity change, negative = inhibition",[1],45.2% [at 23.6 µM]
same,Potency,[2],inactive
same,Potency,[3],inactive
same,"activity change, negative = inhibition",[4],-2.21% [at 15.8 µM]
same,"activity change, negative = inhibition",[5],-3.59% [at 23.6 µM]
CCOc1ccc(NC(N)=O)cc1,Potency,[2],inactive
same,Potency,[3],35.6 µM (active)
same,Potency,[5],inactive
NNS(=O)(=O)c1ccc(Oc2ccc(S(=O)(=O)NN)cc2)cc1,Potency,[2],5.03 µM (active)
same,Potency,[3],inactive
same,Potency,[4],inactive
same,Potency,[5],inactive
CCOC(=O)NCCC[Si](OCC)(OCC)OCC,Potency,[2],inactive
same,Potency,[3],inactive
same,Potency,[4],inactive
same,Potency,[5],39.9 µM (active)
COc1cc(N)c(Cl)cc1C(=O)NC1CCN(Cc2ccccc2)CC1,Potency,[2],inactive
same,Potency,[3],inactive
same,Potency,[4],16.9 µM (active)
COc1ccccc1OCC(O)COC(N)=O (stereo not given),Potency,[2],inactive
same,Potency,[3],inactive
same,Potency,[4],inactive
COc1ccc(S(=O)(=O)Nc2nnc(CC(C)C)s2)cc1,Potency,[2],9.77 µM (active)
same,Potency,[3],inactive
same,Potency,[5],inactive
CCN[C@H]1CN(CCCOC)S(=O)(=O)c2sc(S(N)(=O)=O)cc21,Potency,[2],inactive
same,Potency,[3],inactive
same,Potency,[4],inactive
same,Potency,[5],inactive
O=C(O)c1ccccc1Nc1cc(Cl)ccc1C(=O)O,Potency,[2],inactive
same,Potency,[3],inactive
same,"activity change, negative = inhibition",[4],6.42% [at 15.8 µM]
same,"activity change, negative = inhibition",[5],34.1% [at 23.6 µM]
CC1=CC(=O)CC(C)(C)C1=O,Potency,[2],inactive
same,Potency,[3],inactive
same,Potency,[4],inactive
CC1=C(O)C(=O)OC1C (stereo not given),Potency,[2],inactive
same,Potency,[3],inactive
same,Potency,[4],inactive
same,Potency,[5],inactive
